Source: PubChem BioAssay AID540351 (The Scripps Research Institute Molecular Screening Center, 2011)
A number with no mark means an inactive call. How the calls were made is not given here.

Tested on: Potassium Channel [KATP]
Experiment: off-target receptor, channel and CYP panel, profiling panel, selectivity assay for S1P3 agonist project, biochemical, Ricerca HitProfilingScreen, CYP450 (AID 540351)
Conditions: Ricerca receptor/enzyme binding panel plus CYP450, at 30 µM, hits give high values

`O=C(c1cc(C2CC2)on1)N(C1CCCCC1)C1CCCCC1` showed an inhibition of 16%.
